Among the test systems are S6K1; SBK1; SGK2; SGK3; SGK; SIK2; SIK; SLK; SNRK; SRC; SRMS; SRPK1.
Holding throughout (settings): concentration: 1 μM, replicates: in singlicate; n = 1
The subject of assay [1] is T1, RSK1(Kin.Dom.2-C-terminal).
T1 construct: gene RPS6KA1

For assay [2], the system named is T2, RSK2(Kin.Dom.1-N-terminal).
T2 construct: gene RPS6KA3

The test system of assay [3] is T3, RSK2(Kin.Dom.2-C-terminal).
T3 construct: gene RPS6KA3

The test system of assay [4] is T4, RSK3(Kin.Dom.1-N-terminal).
T4 construct: gene RPS6KA2

Assay [5] concerns T5, RSK3(Kin.Dom.2-C-terminal).
T5 construct: gene RPS6KA2

The test system of assay [6] is T6, RSK4(Kin.Dom.1-N-terminal).
T6 construct: gene RPS6KA6

For assay [7], the system named is T7, RSK4(Kin.Dom.2-C-terminal).
T7 construct: gene RPS6KA6

In a further assay the test system is T8, SNARK.
T8 construct: gene NUAK2
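Further: KINOMEscan kinase panel screen.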

Take `Cc1ccc(NC(=O)Nc2ccccc2)cc1-c1ccc(C(=O)Nc2ccncc2)cc1` [GSK1398471]: the “%Inh” value in assay [1] is reported as 10%; in assay [2], 0%; in assay [3], 1%; in assay [4], 3%; in assay [5], 7%; in assay [6], 0%. Also, the “%Inh” value in assay [7] came out at 6%; with S6K1 it was 0%; in the assay on SBK1, 5%; in the assay with SGK2, 0%; with SGK3 it was 10%; in the assay with SGK it was 0%. For the same compound, the “%Inh” value with SIK2 was determined as 0%; in the assay with SIK, 6%; in the assay on SLK, 13%; in the assay with SNARK it was 4%; in the assay with SNRK, 0%; in the assay with SRC it was 20%. The “%Inh” value with SRMS was determined as 0%; in the assay with SRPK1, 33%.
Take `CC(=O)c1c(C)c2cnc(Nc3ccn(C)n3)nc2n(C2CCCC2)c1=O`: the “%Inh” value came to 4% in assay [1]; 0% in [2]; 0% in assay [3]; 0% in assay [4]; 0% in [5]; 0% in assay [6]. For the same compound, the “%Inh” value in assay [7] is given as 0%; in the assay with S6K1 it was 0%; with SBK1 it was 0%; in the assay with SGK2, 0%; in the assay with SGK3, 26%; with SGK, 0%. Besides, the “%Inh” value was 0% in the assay with SIK2; 0% in the assay on SIK; 34% in the assay with SLK; 6% with SNARK; 0% in the assay with SNRK; 0% with SRC. Besides, the “%Inh” value with SRMS and with SRPK1 was 0% in each case.
On to `CC[C@@H]1CO[C@H](C(=O)Nc2ccccc2)CN1c1cc(-c2ccc3c(N)n[nH]c3c2)nc(NC)n1` [GSK2376236], for which the “%Inh” value in assay [1] was 31%; in assay [2], 0%; in assay [3] it was 2%; in [4], 26%; in [5] it was 16%; in assay [6] it was 0%. The “%Inh” value in assay [7] amounted to 7%; with S6K1, 0%; with SBK1, 0%; in the assay on SGK2 it was 0%; in the assay with SGK3, 9%; in the assay with SGK, 19%. Also, the “%Inh” value amounted to 0% in the assay with SIK2; 0% with SIK; 16% in the assay with SLK; 26% with SNARK; 5% in the assay on SNRK; 0% in the assay with SRC. Moreover, the “%Inh” value with SRMS worked out at 0%; in the assay with SRPK1 it was 32%.
On to `COc1ccc(CSc2nnc(-c3ccc4c(c3)CCO4)o2)cc1`, for which the “%Inh” value was 0% in assay [1]; 0% in assay [2]; 3% in assay [3]; 0% in assay [4]; 5% in [5]; 0% in [6]. For the same compound, the “%Inh” value in assay [7] is on record as 17%; in the assay with S6K1 it was 0%; in the assay on SBK1, 0%; in the assay with SGK2 it was 0%; in the assay on SGK3, 0%; in the assay with SGK, 0%. For the same compound, the “%Inh” value in the assay on SIK2, in the assay on SIK, in the assay with SLK, in the assay on SNARK, with SNRK and with SRC was 0% each time. Besides, the “%Inh” value in the assay with SRMS and in the assay on SRPK1 was 0% throughout.
In the case of `CS(=O)(=O)CCNCc1nc(-c2ccc3ncnc(Nc4ccc(OCc5ccccc5)c(Cl)c4)c3c2)cs1.Cl` [GW582764], the “%Inh” value amounted to 0% in [1]; 15% in assay [2]; 2% in assay [3]; 9% in assay [4]; 0% in assay [5]; 0% in assay [6]. Further, the “%Inh” value in assay [7] is listed as 8%; with S6K1 it was 6%; in the assay on SBK1, 23%; in the assay on SGK2 it was 0%; in the assay with SGK3 it was 0%; in the assay with SGK, 11%. Also, the “%Inh” value with SIK2 was found to be 0%; with SIK it was 6%; in the assay on SLK, 14%; in the assay with SNARK it was 0%; in the assay with SNRK, 0%; in the assay with SRC it was 0%. The “%Inh” value in the assay with SRMS was found to be 0%; with SRPK1, 10%.
As to `Cc1ccccc1Cn1ccn2c(=O)cc(N3CCOCC3)nc12` [GSK2269905], the “%Inh” value amounted to 0% in [1]; 9% in assay [2]; 20% in assay [3]; 11% in assay [4]; 0% in [5]; 0% in assay [6]. Besides, the “%Inh” value in assay [7] was determined as 17%; in the assay on S6K1, 0%; with SBK1, 4%; with SGK2, 0%; with SGK3, 2%; in the assay with SGK it was 0%. Besides, the “%Inh” value with SIK2 was 0%; in the assay on SIK, 0%; in the assay with SLK it was 20%; in the assay with SNARK, 0%; in the assay on SNRK, 0%; with SRC, 0%. For the same compound, the results for the “%Inh” value in the assay on SRMS and with SRPK1 were 0% and 24%, respectively.
With `COc1ccc(Nc2nccc(-c3ccc(NC(=O)c4cc5cc(F)ccc5[nH]4)cc3)n2)cc1` [GSK1229496], the “%Inh” value in [1] was determined as 36%; in assay [2] it was 0%; in assay [3], 20%; in assay [4], 0%; in assay [5] it was 0%; in [6] it was 20%. In addition, the “%Inh” value in [7] amounted to 6%; with S6K1, 1%; with SBK1, 17%; with SGK2, 0%; in the assay with SGK3 it was 1%; in the assay with SGK, 0%. Also, the “%Inh” value in the assay on SIK2, with SIK, with SLK, in the assay on SNARK, in the assay with SNRK and in the assay with SRC was 0% each time. Besides, the “%Inh” value with SRMS came to 7%; in the assay with SRPK1, 10%.
Turning to `O=C(Nc1n[nH]c2nc(-c3cccs3)c(Br)cc12)C1CCCC1` [SB-743341], the “%Inh” value in assay [1] is given as 0%; in [2], 15%; in [3], 0%; in assay [4], 0%; in [5] it was 0%; in [6], 26%. In addition, the “%Inh” value in [7] is given as 0%; in the assay on S6K1, 2%; in the assay with SBK1, 0%; in the assay with SGK2 it was 0%; with SGK3, 40%; in the assay on SGK, 0%. The “%Inh” value is 0% in the assay with SIK2; 17% in the assay on SIK; 38% in the assay with SLK; 34% with SNARK; 19% in the assay with SNRK; 7% in the assay with SRC. The “%Inh” value with SRMS and in the assay with SRPK1 was 0% in each case.
`Fc1ccc(-c2nn3cccc(F)c3c2-c2ccncc2)cc1` [GW475620]: the “%Inh” value is listed as 24% in assay [1]; 9% in assay [2]; 33% in assay [3]; 7% in assay [4]; 0% in assay [5]; 16% in assay [6]. Moreover, the “%Inh” value is recorded as 78% in assay [7]; 5% in the assay with S6K1; 12% in the assay with SBK1; 11% with SGK2; 0% in the assay with SGK3; 0% in the assay on SGK. Also, the “%Inh” value is reported as 12% in the assay on SIK2; 3% in the assay with SIK; 16% in the assay on SLK; 0% with SNARK; 0% with SNRK; 1% in the assay with SRC. Moreover, the “%Inh” value with SRMS was 0%; with SRPK1 it was 3%.
Take `Cc1ccc(NC(=O)c2ccc(Cl)cc2)cc1-c1ccc(C(=O)Nc2ccncc2)cc1` [GSK1398467]: the “%Inh” value in assay [1] is 0%; in assay [2], 4%; in assay [3] it was 2%; in assay [4], 8%; in [5], 22%; in [6], 0%. The “%Inh” value is reported as 10% in assay [7]; 7% in the assay with S6K1; 0% with SBK1; 0% with SGK2; 0% in the assay with SGK3; 0% in the assay on SGK. Moreover, the “%Inh” value with SIK2 turned out to be 0%; with SIK it was 0%; in the assay with SLK, 19%; in the assay on SNARK it was 0%; in the assay on SNRK, 0%; with SRC, 0%. The “%Inh” value worked out at 0% with SRMS and 13% with SRPK1.
For `O=C(Nc1n[nH]c2cc(-c3ccsc3)ccc12)C1CC1` [SB-732932], the “%Inh” value came out at 19% in [1]; 27% in [2]; 0% in assay [3]; 71% in assay [4]; 16% in [5]; 29% in assay [6]. Moreover, the “%Inh” value is on record as 24% in assay [7]; 13% with S6K1; 44% in the assay with SBK1; 4% in the assay with SGK2; 26% in the assay with SGK3; 6% in the assay with SGK. Further, the “%Inh” value is listed as 0% in the assay on SIK2; 4% with SIK; 0% with SLK; 29% with SNARK; 15% in the assay with SNRK; 0% in the assay with SRC. The “%Inh” value was determined as 13% in the assay on SRMS and 45% in the assay with SRPK1.

These data come from paper PMC5540273 (PLoS ONE, 2017).
